Results as given in PubChem BioAssay AID1159580 (chemical genetic matrix, 2015).
Screen size: about 5,500 compounds; about 2,000 (36%) were called active. Another 18% or so got no clear call; they are omitted. No stated cut-off is given here; in the data, active means normalized growth mostly below about 0.91 (no sharp cut-off); inconclusive means no clear call, values can overlap the other calls; inactive means mostly above about 0.92. The list shows a part of the results.

Experiment: chemical genetic growth profiling, strain panel (AID 1159580);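 further: tested at 20 µM; growth read once vehicle control cultures reached saturation at 30 °C; 1 = growth at the plate median or of vehicle wells; lower values mean less growth of the strain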
Details: growth OD

Measured: normalized growth

c1ccc(OCCOc2ccccn2)nc1
inactive: S. cerevisiae deletion strains, locus YAL013W, strain DEP1, active compounds read low 1.03 | S. cerevisiae deletion strains, locus YBR229C, strain ROT2, active compounds read low 0.999 | S. cerevisiae deletion strains, locus YCL061C, strain MRC1, active compounds read low 0.992 | S. cerevisiae deletion strains, locus YDL101C, strain DUN1, active compounds read low 1.01 | S. cerevisiae deletion strains, locus YDL134C, strain PPH21, active compounds read low 0.994 | S. cerevisiae deletion strains, locus YDR150W, strain NUM1, active compounds read low 0.972 | S. cerevisiae deletion strains, locus YEL061C, strain CIN8, active compounds read low 1 | S. cerevisiae deletion strains, locus YGR078C, strain PAC10, active compounds read low 1 | S. cerevisiae deletion strains, locus YHR030C, strain SLT2, active compounds read low 1.06 | S. cerevisiae deletion strains, locus YHR087W, strain rtc3, active compounds read low 0.992 | S. cerevisiae deletion strains, locus YJR043C, strain POL32, active compounds read low 0.995 | S. cerevisiae deletion strains, locus YJR075W, strain HOC1, active compounds read low 1 | S. cerevisiae deletion strains, locus YKL190W, strain CNB1, active compounds read low 0.998 | S. cerevisiae deletion strains, locus YLR039C, strain RIC1, active compounds read low 0.999 | S. cerevisiae deletion strains, locus YLR058C, strain SHM2 (second series), active compounds read low 0.996 | S. cerevisiae deletion strains, locus YLR085C, strain ARP6, active compounds read low 1 | S. cerevisiae deletion strains, locus YLR262C, strain YPT6, active compounds read low 1.05 | S. cerevisiae deletion strains, locus YML094W, strain GIM5, active compounds read low 1.01 | S. cerevisiae deletion strains, locus YMR219W, strain ESC1, active compounds read low 1.01 | S. cerevisiae deletion strains, locus YMR263W, strain SAP30, active compounds read low 0.985 | S. cerevisiae deletion strains, locus YMR307W, strain GAS1, active compounds read low 0.959 | S. cerevisiae deletion strains, locus YNL128W, strain TEP1, active compounds read low 1 | S. cerevisiae deletion strains, locus YNL153C, strain GIM3, active compounds read low 0.997 | S. cerevisiae deletion strains, locus YNL298W, strain CLA4 (second series), active compounds read low 0.978 | S. cerevisiae deletion strains, locus YNL322C, strain KRE1, active compounds read low 1.01 | S. cerevisiae deletion strains, locus YNR030W, strain Alg12, active compounds read low 1 | S. cerevisiae deletion strains, locus YPL055C, strain LGE1, active compounds read low 0.982 | S. cerevisiae deletion strains, locus YPL241C, strain CIN2, active compounds read low 0.988 | S. cerevisiae deletion strains, locus YPR135W, strain CTF4, active compounds read low 1.13 | S. cerevisiae strains, strain wild type, active compounds read low 1
